Laboratory results taken from PubChem BioAssay AID1942 (Johns Hopkins Ion Channel Center, 2009).
Among all 2,400 compounds or so, about 580 (24%) were called active. Only a sample is shown. Values without a mark were called inactive.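 The calls were made as follows: active = activity change at or above the mean plus 3 SD of buffer wells without dofetilide, per plate; inactive = the rest.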

molecular target: Potassium voltage-gated channel subfamily KQT member 2 (Rattus norvegicus) (UniProt O88943); assay: rat KCNQ2 channel activation by compounds alone, confirmation, counter-screen for hERG block protector project, cell-based, CHO, FluxOR thallium flux (AID 1942); settings: CHO-KCNQ2 cells, FluxOR thallium flux fluorescence; at 10 µM; active compounds read high;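 also: normalized value minus buffer-control mean plus three SD of buffer wells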
Sequence (O88943 whole entry, looked up): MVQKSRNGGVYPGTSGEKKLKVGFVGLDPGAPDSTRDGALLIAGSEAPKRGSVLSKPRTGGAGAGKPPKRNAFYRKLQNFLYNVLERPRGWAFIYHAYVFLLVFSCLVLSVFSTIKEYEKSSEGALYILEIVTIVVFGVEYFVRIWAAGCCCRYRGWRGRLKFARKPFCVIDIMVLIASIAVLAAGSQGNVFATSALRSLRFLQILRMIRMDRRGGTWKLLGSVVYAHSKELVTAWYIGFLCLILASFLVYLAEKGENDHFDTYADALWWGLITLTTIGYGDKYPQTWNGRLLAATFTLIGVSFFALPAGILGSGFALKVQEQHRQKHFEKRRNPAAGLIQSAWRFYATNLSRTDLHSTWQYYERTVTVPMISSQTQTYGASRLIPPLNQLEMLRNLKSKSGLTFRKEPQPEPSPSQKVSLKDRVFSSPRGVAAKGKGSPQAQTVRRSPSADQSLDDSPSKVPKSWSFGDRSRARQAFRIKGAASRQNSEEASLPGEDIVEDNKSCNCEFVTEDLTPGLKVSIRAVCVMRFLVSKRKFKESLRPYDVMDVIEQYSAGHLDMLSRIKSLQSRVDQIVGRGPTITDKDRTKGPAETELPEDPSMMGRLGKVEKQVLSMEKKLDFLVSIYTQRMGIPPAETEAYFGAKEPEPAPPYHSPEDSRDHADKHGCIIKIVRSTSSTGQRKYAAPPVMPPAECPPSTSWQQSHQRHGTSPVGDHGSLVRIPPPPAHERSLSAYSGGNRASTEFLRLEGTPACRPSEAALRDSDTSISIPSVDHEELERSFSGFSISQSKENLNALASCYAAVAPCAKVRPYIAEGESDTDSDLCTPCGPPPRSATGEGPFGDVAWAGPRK

SMILES	activity change, less the hit threshold
COc1ccc(Cn2c(O)cc(=O)[nH]c2=O)cc1	-20.5%
O=C(Nc1nc(-c2ccccc2)c(-c2ccccc2)o1)c1ccc(F)cc1	9% (active)
O=C(COC(=O)c1cc(NS(=O)(=O)c2cccs2)ccc1O)Nc1cc(Cl)ccc1Cl	-5.6%
O=C(Cn1cnc2ccccc21)c1ccccc1	-11.5%
COc1ccc(NC(=O)C(=O)NNC(=O)c2ccc(Cl)cc2Cl)cc1	-7.7%
CCCCNC(=O)N1CCCC(C(=O)c2cc(C)c(OC)c(C)c2)C1 (configuration not stated)	-22.8%
COc1ccc(-c2nc(-c3ccccn3)ncc2S(C)(=O)=O)cc1	-15.6%
CS(=O)(=O)N(Cc1ccccc1)c1ccc(C(=O)Nc2ccc(C(N)=O)cc2)cc1	-23.7%
O=C(NC(=S)NCc1ccccc1)c1cccs1	5.6% (active)
Cc1nn(-c2ccc(Cl)cc2)c2sc(C(=O)c3c(N)n(C)c(=O)n(C)c3=O)cc12	-14.1%
CCCCCOc1ccc(C2C(C(C)=O)=C(C)Nc3ncnn32)cc1OC (configuration not stated)	-11.7%
CC(C)(C)NS(=O)(=O)c1ccc(NC(=O)c2cc(-c3ccccc3)nc3ccccc23)cc1	-22%
CCN(CC)C(=S)NC(=O)c1ccc(F)cc1	-10.2%
O=C(c1ccc2c(c1)N(Cc1ccccc1F)C(=O)c1ccccc1S2(=O)=O)N1CCCC1	-23.2%
Cc1ccc(C(=O)NNC(=S)NC(=O)c2ccccc2)cc1	-25.9%
CC(C)c1nc2sc3c(=S)nc[nH]c3c2c2c1CCC2	14.2% (active)
O=C(NC(=S)NCc1ccccc1)c1ccc(Br)o1	70.4% (active)
Cc1[nH]c(-c2ccccn2)nc(=S)c1Cl	92% (active)
O=C(Cc1ccc(Cl)cc1)Nc1cccc(-c2nnc(-c3ccco3)o2)c1	-13.4%
Cc1ccc(NC(=S)N2CCN(c3ccccc3F)CC2)c(C)c1	-10.4%
C=C(C)C1CC=C(C)/C(=N/NC(=O)CCC(=O)Nc2ccccc2Cl)C1 (configuration not stated)	-11.1%

SMILES	activity change, less the hit threshold
O=[N+]([O-])c1ccc(-c2ccc(/C=N/n3cnnc3)o2)c(Br)c1	-11.4%
O=C(CC(=O)c1ccccc1O)c1cccc(F)c1	-11.1%
CN(C)Cc1c(C(=O)N/N=C/c2ccccc2OCc2c(F)cccc2Cl)nnn1-c1nonc1N	-28.3%
COc1cc(OC)c(C2=NOC(C(=O)Nc3ccc4c(c3)OCO4)C2)cc1Cl (configuration not stated)	-22.1%
Nc1ccc(C(=O)OCC(=O)N2CCN(C(=O)c3ccco3)CC2)cc1[N+](=O)[O-]	-23.4%
Cn1c(=O)c(Sc2ccccc2)c(O)c2ccccc21	-8.1%
O=C(O)c1cc(NN=C2c3ccccc3-c3ccccc32)ccc1Cl	32.4% (active)
O=C(Nc1ccccc1)OCCCCCOC(=O)Nc1ccccc1	-18.2%
Oc1c(N=NC(=S)Nc2ccccc2F)c2ccccc2n1Cc1ccc(Cl)cc1	-13.5%
O=C(Nc1cccc2[nH]ncc12)c1ccc(F)cc1	-24.7%
COc1ccc(C)cc1-n1nnnc1SCc1nc2ccccc2c(=O)[nH]1	-22%
COc1ccc(NC(=O)N2CCN(c3ccc([N+](=O)[O-])cc3)CC2)cc1OC	-23.2%
C=CCn1c(SCC(=O)Nc2cccc(C)c2)nnc1-c1cnccn1	-26.8%
COc1ccc(C(=O)CSc2nnc3ccc(-c4ccccn4)nn23)cc1	-17.4%
CCC1SC2=NC(C)=C(C(=O)OC)C(c3ccc(C(=O)OC)cc3)N2C1=O (configuration not stated)	-10.7%
C=CCN(CC=C)C(=S)NC(=O)c1ccc(OC)c(Br)c1	46% (active)
COc1ccccc1-n1c(CCC(=O)O)ccc1-c1ccccc1	-13.3%
O=C(COc1ccc(Cl)cc1Cl)NC(=S)N1CCCc2ccccc21	-13.8%
O=C(O)Cc1sc(-c2ccc(Cl)cc2)nc1-c1ccccc1	-19.7%
Cc1ccc(/C=N/NC(=O)c2cc3ccccc3cc2O)o1	77.9% (active)
Nn1c(SCC(=O)Nc2ccccc2F)nnc1C1CCCCC1	-10.5%

SMILES	activity change, less the hit threshold
Cc1ccc2[nH]cc(CCNC(=O)/C=C/c3ccco3)c2c1	-22.5%
CC(=O)N(C1=C(N)C(=O)c2ccccc2C1=O)C(C)C	-9.1%
CCOC(=O)C1=C(O)/C(=C/c2ccc(OCC(=O)O)c(OC)c2)SC1=Nc1ccc(OCC)cc1	-27.2%
COc1ccc(C(=O)N(CN2CCCC2=O)c2ccc(C)cc2)cc1	-3.9%
O=C(O)CN1C(=O)c2ccc(Oc3ccc4c(c3)C(=O)N(CC(=O)O)C4=O)cc2C1=O	-11.1%
Cc1ccc(NC(=O)c2noc3c2CCC3)cc1C	-19.4%
Cc1ccc(NC(=O)c2c([N+](=O)[O-])c(C(C)(C)C)nn2C)cc1	-17.2%
O=c1c2cc(Br)ccc2nc(-c2ccc(Cl)cc2)n1O	133% (active)
CCOC(=O)N/N=C/C=C/c1ccccc1[N+](=O)[O-]	5.2% (active)
COc1ccc(Cl)cc1N(C)C(=O)CCNC(=O)Cn1cnc2ccccc2c1=O	-14.6%
COc1ccc(C(CC(=O)N2CCOCC2)c2c(O)cc(OC)cc2OC)cc1 (configuration not stated)	-14.7%
O=C(N/N=C\c1coc2ccccc2c1=O)c1ccco1	-15.7%
N=C1S/C(=C\c2ccco2)C(=O)N1c1nccs1	-12%
CCc1cccc(C)c1NC(=O)Cc1ccsc1	-12.4%
Cc1nn(-c2ccccc2)c(Cl)c1/C=C1\SC(=S)NC1=O	60.1% (active)
C/C(=N\N1CCN(C2c3ccccc3-c3ccccc32)CC1)c1ccncc1	-19.2%
O=C(COc1ccc(Br)cc1Br)NC(=S)N1CCCc2ccccc21	-16.8%
Cc1ccc2oc3c(c(=O)c2c1)C(c1cccs1)N(CCCN(C)C)C3=O (configuration not stated)	7.1% (active)
O=C(c1cccc(C(F)(F)F)c1)C1CCCN(C(=O)CCn2cnnn2)C1 (configuration not stated)	-8.8%
CN(C)c1oc(-c2ccccc2)nc1C#N	-16.2%
